Source: PubChem
Rce1 inhib = yeast Rce1p protease inhibitors, primary screen, biochemical, fluorescence, cell-free homogeneous. AID 2563, 2010. CAAX prenyl protease 2 (Saccharomyces cerevisiae (strain ATCC 204508 / S288c)), Q03530. calls only. yeast membranes, quenched prenylated peptide cleavage fluorescence. 290,000 compounds, 0.27% hits;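 active = fall in fluorescence gain of 50% or more versus controls, with final raw signal at or below 3038400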;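 note: plate controls were neutral control wells for no effect and wells lacking membranes for full effect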
Target sequence (Q03530 whole entry, looked up): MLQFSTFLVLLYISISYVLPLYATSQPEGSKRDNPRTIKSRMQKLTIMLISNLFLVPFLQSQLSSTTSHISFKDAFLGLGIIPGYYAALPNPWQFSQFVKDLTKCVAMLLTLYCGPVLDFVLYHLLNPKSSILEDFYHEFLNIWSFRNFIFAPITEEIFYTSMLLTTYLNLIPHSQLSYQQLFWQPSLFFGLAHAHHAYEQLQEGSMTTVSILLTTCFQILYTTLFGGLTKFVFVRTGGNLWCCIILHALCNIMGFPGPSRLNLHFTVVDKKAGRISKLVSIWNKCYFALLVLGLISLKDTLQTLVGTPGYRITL
PGC1a acetyl inh = inhibitors of PGC1a acetylation signal, primary screen, cell-based, U2OS, AlphaScreen, inhibitor mode | AlphaScreen anti-acetyl-lysine; with virally co-expressed GCN5 acetyltransferase | inhibition, % at 15.6 µM | 350,000 compounds, 0.17% hits | AID 651687, 2012;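 active = every replicate shows inhibition of at least 40%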;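 note: 0% = neutral control wells and 100% = positive control wells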
HIF activator = HIF pathway transcriptional activators, primary screen, cell-based, U2OS HRE-luciferase, luminescence. activation, % at 7.5 µM (by protocol). 300,000 compounds, 0.32% hits. U2OS HRE-luciferase reporter; normalized: DMSO 0%, desferrioxamine 100%;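 active = mean activation of at least 10% of the iron chelator positive control signal, with at least half of replicates also reaching 10%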
AI-2 QS modul = Vibrio harveyi AI-2 quorum sensing modulators, primary screen, JMH597 strain, luminescence/OD600 ratio; activity change, % at 7.5 µM; 300,000 compounds, 0.4% hits; Vibrio harveyi JMH597 AI-2 luminescence/OD600 ratio, 9 h; active compounds read low; strain lacks LuxN and CqsS sensors; 0 = neutral-control median; in the data active = activity change below about -75%, passing the limit was not always enough;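 note: luminescence divided by OD600 gain over 9 h not by final OD600 alone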
C2C12 statin = suppressors of statin myotoxicity in C2C12 myotubes, primary screen, cell-based, single point, plate reader; C2C12 myotubes + simvastatin, ATP luminescence, 48 h; scaled: DMSO 0, geranylgeraniol control 100; rescue of ATP level, % at 7.49 µM; 330,000 compounds, 0.78% hits;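 active = mean ATP rescue above about 67%, or every replicate alone reaching that limit, limit read from the data, passing the limit was not always enough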;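 note: myotubes were challenged with 10 µM simvastatin during compound exposure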
The depositor's hits bear a star; i = inactive; ? = inconclusive; . = no result shown; + = active, no number. An excerpt weighted towards active compounds, which were near 1.3% of everything screened.

SMILES	Rce1 inhib	PGC1a acetyl inh	HIF activator	AI-2 QS modul	C2C12 statin
CC(Oc1ccc2ccc(=O)oc2c1)C(=O)NCCCn1ccnc1 (configuration not stated)	i	4	0	20	96*
Cc1ccc(/C=C/C(=O)NCc2ccncc2)cc1	i	3	0	-5	.
CC(CCc1ccccc1)NC(=O)CN1CCN(Cc2ccc(Cl)cc2)C1=O (configuration not stated)	i	7	0	14	67*
Cc1ccc2nc(NNC(=O)c3ccc(S(=O)(=O)N4CCc5ccccc5C4)cc3)sc2c1	i	6	99*	22	40
C[C@H]1CN([C@@H](C)CO)C(=O)c2cc(NC(=O)CCN3CCOCC3)ccc2O[C@H]1CN(C)S(=O)(=O)c1ccc(Cl)cc1	.	3	.	.	5
O=C(OCc1nc2ccccc2s1)c1cnccn1	i	-4	2	?	132*
NC(=S)Nc1cccc2cc3ccccc3cc12	i	6	1	-80*	-35
Cc1ccccc1N(CC(=O)NC1CCCC1)C(=O)CS(=O)CC(=O)Nc1ccc2c(c1)OCO2 (configuration not stated)	.	-11	-1	.	127*
CCCNC(=O)C[C@H]1C[C@@H]2c3cc(NC(=O)c4cccnc4)ccc3O[C@@H]2[C@@H](CO)O1	.	-1	.	.	1
CCCCCCOC(=O)CCc1c(C)nc(N)[nH]c1=O	i	-6	0	39	98*
Oc1ccc(-c2nc3ccccn3c2NCc2ccc3c(c2)OCO3)cc1	+	10	.	7	-7
Cc1c(C(=O)N2CCc3ccccc32)oc2c1C(=O)CC(C)(C)C2	.	-4	.	.	112*
CCCCc1c(O)nc(SCC(=O)NCC2CCCO2)[nH]c1=O (configuration not stated)	i	0	0	-5	94*
C[C@@H]1CN([C@@H](C)CO)C(=O)c2cc(NC(=O)NC3CCCCC3)ccc2O[C@@H](C)CCCCO[C@@H]1CN(C)C(=O)CCCN(C)C	.	8	.	.	.
CNC[C@H]1Oc2ccc(NC(=O)Nc3ccc(F)cc3)cc2CC(=O)N([C@@H](C)CO)C[C@@H]1C	.	-8	.	.	15
COc1ccc(Cl)cc1NC(=O)C(C)Sc1nncn1C (configuration not stated)	i	4	-1	-6	131*
Cc1cccc(S(=O)(=O)N2C[C@H](O)COC[C@@H]3O[C@@H](CC(=O)Nc4ccc(-c5ccccc5)cc4)CC[C@H]32)c1	.	0	.	.	-43
CCCNC(=O)N1CC2(C1)[C@H](c1ccccc1)[C@@H](CO)N2C(=O)C1CCCC1	.	-10	.	.	.
COc1cc(Cl)c(C)cc1NC(=O)COC(=O)c1cnc(C)cn1	i	7	0	2	95*
Cc1ccc(-c2nnn(CC(=O)N(c3ccc(F)cc3)C(C(=O)NC(C)(C)C)c3ccco3)n2)o1 (configuration not stated)	i	5	1	1	83*
Cc1cc(C(F)(F)F)nn1CC(=O)NCc1ccco1	i	12	0	16	3
O=C(Nc1ccc(F)cc1F)NC1CC(=O)N(Cc2ccccc2)C1 (configuration not stated)	i	12	0	8	86*
Cc1nc2ccc(Oc3ccccc3)cc2s1	i	2	0	27	12
COCCNC(=O)CCSc1nc(-c2ccc(OC)cc2)cc(C(F)(F)F)n1	i	-38	0	-7	87*
COc1ccccc1NC(=O)N1CC(=O)N2[C@H](CO)[C@H](c3ccc(C#CC4CC4)cc3)[C@H]2C1	.	-2	.	.	.
SMILES	Rce1 inhib	PGC1a acetyl inh	HIF activator	AI-2 QS modul	C2C12 statin
Cc1c(Cl)cccc1NC(=S)N/N=C/c1ccccc1Cl	i	.	41*	-5	.
Cc1ccc(S(=O)(=O)N(C)c2ccc(C(=O)O)cc2)cc1	i	-3	-2	11	125*
CO[C@H](C(=O)N(C)C[C@H]1OCc2ccccc2-c2c(n(C)c3ccccc23)C(=O)N([C@@H](C)CO)C[C@@H]1C)c1ccccc1	.	8	.	.	.
COc1cc(OC)c2nc(C)c3c(c2c1)N(c1ccc(O)cc1)CC3	i	13	16*	6	11
Cc1c(Cl)cccc1Nc1nc(N)nc(CN2CCCCCC2)n1	i	-18	0	19	90*
O=C(CCOc1ccccc1)Nc1ccc([N+](=O)[O-])cc1	i	-2	0	-79*	2
CC(C)c1ccc(CNc2ccc3c(c2)ncn3C)cc1	i	3	2	-79*	-13
CCNc1nc(NCc2ccccc2)nc(SCC(N)=O)n1	i	3	0	18	13
C[C@H]1CN([C@@H](C)CO)C(=O)c2cccc(NC(=O)CCCCCC(=O)Nc3ccccc3N)c2O[C@@H]1CN(C)S(C)(=O)=O	.	9	.	.	.
COc1cccc(/C=N/NC(=O)c2ccc(-c3ccccc3)cc2)c1O	i	8	47*	11	27
CCOC(=O)CN(C(=O)COc1nc(C)cc(C)c1C#N)c1cccc(Cl)c1	i	0	25*	2	9
Cc1cccc(C(=O)c2cn[nH]c2-c2ccc(C)cc2O)c1	i	0	-7	28	-1
CCC(C)(C)c1ccc(OCCCC[n+]2cccc(C)c2C)c(C(C)(C)CC)c1	+	-2	-3	10	.
Cc1ccccc1OCc1nc(-c2cccnc2)no1	i	.	3	-48	.
CC(C)NC(=O)Nc1ccc2c(c1)C(=O)N([C@H](C)CO)C[C@@H](C)[C@@H](CN(C)Cc1ccc(-c3ccccc3)cc1)O2	.	-8	.	.	-25
CCC(=O)Nc1cccc(-c2nc3ccc(C)cc3o2)c1	i	1	2	-2	-8
Oc1[nH]c2ccccc2c1C=Nc1ccc2c(c1)OCO2	i	12	3	10	118*
C=CCNC(=O)c1ccc(C2SCC(=O)N2Cc2ccccc2)cc1 (configuration not stated)	i	3	0	16	-7
CCCn1c(-c2cccnc2Cl)nc2cc(Cl)c(Cl)cc21	i	-15	0	35	72*
CC(/C=C1\SC(=Nc2cccnc2)NC1=O)=C\c1ccccc1	i	3	0	19	4
COC(=O)Nc1nnc(-c2ccncc2)s1	+	-13	0	40	-23
O=C(CCNC(=O)N1CC(=O)Nc2ccccc21)Nc1ccc(Cl)cc1	i	10	0	14	3
Cc1ccc(-c2nnn(CC(=O)N(c3ccc(F)cc3)C(C(=O)NC3CCCC3)c3ccco3)n2)o1 (configuration not stated)	i	1	0	21	.
C[C@H]1CN([C@@H](C)CO)C(=O)c2cc(NC(=O)Cc3cn(C)c4ccccc34)ccc2O[C@@H]1CN(C)Cc1ccncc1	.	4	.	.	1
CC(=O)c1cccc(NC(=O)c2ccccc2-c2ccccc2C(=O)O)c1	i	7	0	13	-1
O=c1cc(-c2ccncc2)oc2ccccc12	i	23	.	7	115*
